The values that follow come from PubChem BioAssay (NCI).

About 83,000 compounds went through this panel and 20% of them were active in at least one assay; those are over-represented in the sample as a whole.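 Interpretation: 100, growth as untreated; towards 0, rising growth inhibition; 0, no net growth; 0 to -100, cell death. Compounds scoring below 10 were considered active.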 A number with no mark means an inactive call. The source made the active and inactive calls.

Among the test systems are NCI-H23 lung; NCI-H226 lung; NCI-H322M lung; HOP-62 NSCLC; NCI-H460 lung; HOP-92 NSCLC; NCI-H522 lung; A549/ATCC NSCLC; 786-0 renal; COLO 205 colon; DU-145 prostate; K-562 leukemia; MALME-3M melanoma; MDA-MB-231 breast; RXF 393 renal; SF-268 CNS; SF-295 CNS; SF-539 CNS; UACC-257 melanoma; M14 melanoma.
What all share (assay): NCI-60 one-dose screen, 48 h (100 = growth as untreated, 0 = no growth, -100 = all killed)
Conditions in all cases: 10 µM unless noted

`Nc1ncnc2c1N=C(c1ccc([N+](=O)[O-])cc1)CC(c1ccc3c(c1)OCO3)N2` (stereo not given): the growth in the assay on NCI-H23 lung is 83.8%; in the assay on NCI-H226 lung it was 86.5%; with NCI-H322M lung, 87.3%; in the assay with HOP-62 NSCLC, 86.6%; in the assay with NCI-H460 lung, 96.2%; in the assay on HOP-92 NSCLC it was 34%. Further, the growth with NCI-H522 lung was 84.9%; with A549/ATCC NSCLC, 96.6%; in the assay on 786-0 renal, 98.7%; in the assay with COLO 205 colon it was 96.2%; with DU-145 prostate it was 94.6%; with K-562 leukemia, 93.4%. In addition, the growth in the assay with MALME-3M melanoma is 107%; in the assay on MDA-MB-231 breast it was 75%; with RXF 393 renal, 75.6%; in the assay on SF-268 CNS, 90.1%; in the assay with SF-295 CNS it was 67.5%; in the assay with SF-539 CNS it was 85.7%. In addition, the growth is 116% in the assay with UACC-257 melanoma and 119% in the assay on M14 melanoma.
In the case of `C=C(CNCCc1ccc(O)cc1)[C@@H]1CC[C@]2(CO)CC[C@]3(C)[C@H](CC[C@@H]4[C@@]5(C)CCC(N)C(C)(C)[C@@H]5CC[C@]43C)[C@@H]12` (stereo not given in full), the growth in the assay with NCI-H23 lung was -66.5% (active); with NCI-H226 lung, 87.6%; in the assay with NCI-H322M lung, -53.7% (active); in the assay with HOP-62 NSCLC it was -74.7% (active); with NCI-H460 lung, -86.7% (active); in the assay with HOP-92 NSCLC, -78.8% (active). The growth is -64.8% (active) in the assay on NCI-H522 lung; -66.6% (active) in the assay on A549/ATCC NSCLC; -87.3% (active) with 786-0 renal; -72.2% (active) in the assay with COLO 205 colon; -68.6% (active) in the assay with DU-145 prostate; -50.9% (active) with K-562 leukemia. Also, the growth in the assay on MALME-3M melanoma was -86.2% (active); in the assay with MDA-MB-231 breast, -80.5% (active); with RXF 393 renal it was -90.9% (active); in the assay on SF-268 CNS it was -74.3% (active); with SF-295 CNS it was -82% (active); in the assay with SF-539 CNS, -93.4% (active). The growth in the assay with UACC-257 melanoma is -77.3% (active); with M14 melanoma it was -81.8% (active).
Take `COc1cc2c(c(OC)c1OC)CCC(c1cccc(C(=O)Nc3ccccc3Br)c1)O2` (stereo not given): the growth with NCI-H23 lung is 97.2%; in the assay with NCI-H226 lung, 92.3%; in the assay with NCI-H322M lung, 94.9%; in the assay with HOP-62 NSCLC, 92.3%; with NCI-H460 lung, 104%; with HOP-92 NSCLC it was 66.3%. Moreover, the growth with NCI-H522 lung was 80.1%; in the assay with A549/ATCC NSCLC, 81.2%; with 786-0 renal it was 76.2%; in the assay with COLO 205 colon, 90.5%; with DU-145 prostate it was 86.7%; in the assay with K-562 leukemia it was 71.5%. Also, the growth was 89.6% with MALME-3M melanoma; 83.3% with MDA-MB-231 breast; 91.8% in the assay with RXF 393 renal; 87.1% in the assay with SF-268 CNS; 94.9% in the assay with SF-295 CNS; 83.1% in the assay with SF-539 CNS. The results for the growth in the assay with UACC-257 melanoma and with M14 melanoma were 90.7% and 67.4%, respectively.
For `Nc1cc(-c2ccc(Cl)cc2)nn1-c1nc(-c2ccc(Br)cc2)cs1`, the growth in the assay on NCI-H23 lung was 100%; in the assay on NCI-H226 lung, 96.3%; in the assay with NCI-H322M lung, 93.3%; in the assay on HOP-62 NSCLC it was 97.9%; in the assay on NCI-H460 lung it was 105%; with HOP-92 NSCLC it was 90%. For the same compound, the growth in the assay on NCI-H522 lung is 84.2%; in the assay on A549/ATCC NSCLC, 88.1%; in the assay with 786-0 renal, 93.6%; in the assay on COLO 205 colon it was 100%; with DU-145 prostate it was 108%; in the assay on K-562 leukemia it was 105%. Moreover, the growth is 86.7% with MALME-3M melanoma; 97.3% in the assay with MDA-MB-231 breast; 103% in the assay with RXF 393 renal; 106% in the assay on SF-268 CNS; 96.6% in the assay on SF-295 CNS; 97.9% in the assay on SF-539 CNS. The values for the growth in the assay with UACC-257 melanoma and with M14 melanoma were 92.1% and 96.1%, respectively.
Take `CCCC1Cc2cc(-n3nc(C)c4c3CC(C)(C)CC4=O)cc(NC3CCC(O)CC3)c2C(=O)N1` (stereo not given): the growth was 34.5% with NCI-H23 lung; 47.7% with NCI-H226 lung; 50.5% in the assay on NCI-H322M lung; 40.1% in the assay on HOP-62 NSCLC; 18% in the assay with NCI-H460 lung; -0.467% (active) in the assay on HOP-92 NSCLC. The growth in the assay on NCI-H522 lung is 39.1%; with A549/ATCC NSCLC, 31.6%; with 786-0 renal it was 49.9%; in the assay on COLO 205 colon, 14%; in the assay on DU-145 prostate it was 53.7%; in the assay with K-562 leukemia, 14.3%. Also, the growth with MALME-3M melanoma is 12.3%; in the assay with MDA-MB-231 breast, -15.1% (active); with RXF 393 renal, 65.3%; in the assay with SF-268 CNS, 65.3%; with SF-295 CNS, 21%; with SF-539 CNS it was 34.4%. Also, the growth in the assay with UACC-257 melanoma was 37.1%; in the assay on M14 melanoma it was 33.7%.
As for `Nc1nc(N)c2c(n1)NC(c1ccc3c(c1)OCO3)CC(c1cccc(Nc3ccncc3)c1)=N2` (stereo not given), the growth is 90% with NCI-H23 lung; 84.6% in the assay with NCI-H226 lung; 96.9% with NCI-H322M lung; 90.4% in the assay on HOP-62 NSCLC; 96.5% in the assay with NCI-H460 lung; 70.7% with HOP-92 NSCLC. Moreover, the growth in the assay on NCI-H522 lung was 77.3%; in the assay with A549/ATCC NSCLC, 79.6%; in the assay with 786-0 renal, 96.9%; in the assay with COLO 205 colon, 86.3%; in the assay on DU-145 prostate, 106%; in the assay on K-562 leukemia, 44.3%. Besides, the growth in the assay with MALME-3M melanoma is 100%; in the assay on MDA-MB-231 breast, 94.2%; in the assay with RXF 393 renal, 82.2%; with SF-268 CNS, 68.1%; in the assay on SF-295 CNS, 96.5%; in the assay with SF-539 CNS, 101%. The growth in the assay with UACC-257 melanoma was 67.3%; in the assay with M14 melanoma, 83.5%.
For the compound `C=C1C(=O)O[C@H]2[C@H]1CC/C(CNC(=O)/C=C/c1cc(OC)c(OC)c(OC)c1)=C\CC[C@@]1(C)O[C@@H]21`, the growth was -31.3% (active) in the assay with NCI-H23 lung; -61.8% (active) in the assay with NCI-H226 lung; 60% in the assay on NCI-H322M lung; 26% with HOP-62 NSCLC; 82.3% in the assay with NCI-H460 lung; -36% (active) in the assay with HOP-92 NSCLC. Besides, the growth was -93.5% (active) in the assay with NCI-H522 lung; 40% in the assay on A549/ATCC NSCLC; -68.5% (active) in the assay on 786-0 renal; -86.5% (active) in the assay with COLO 205 colon; 7.86% (active) in the assay on DU-145 prostate; -9.87% (active) in the assay on K-562 leukemia. Further, the growth with MALME-3M melanoma is -36.6% (active); with MDA-MB-231 breast, 5.65% (active); in the assay on RXF 393 renal, -88% (active); with SF-268 CNS, 28.1%; with SF-295 CNS it was 50.4%; with SF-539 CNS it was -36% (active). The growth is -26.1% (active) with UACC-257 melanoma and -32.3% (active) with M14 melanoma.
